According to PubChem BioAssay:
Calls of active or inactive are those of the source.

How the values were obtained:
[1] = E. coli DRC41 culture turbidity changes, primary screen, E. coli filamentation inducer project, strain DRC41, OD650, 48 h (AID 1152);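 further: E. coli MC1000 strain DRC41 lacking acrAB efflux pump and sulA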; conditions: E. coli DRC41 (acrAB sulA), higher = more signal, called active from +8 up or from −8 down
[2] = small-molecule binders of probe aLefty1, primary screen, biochemical, small-molecule microarray, 635/667 nm fluorescence (AID 1153); conditions: higher = more signal;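 further: score merges spot fluorescence with signal-to-noise ratio from the scanned slide images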
[3] = PSAC antagonists in infected red cells, primary screen, cell-based, P. falciparum Indochina, OD700, 1 h (AID 1154); conditions: P. falciparum Indochina infected RBC osmotic lysis, higher = more signal, called active from +8 up or from −8 down
[4] = PSAC antagonists in infected red cells, primary screen, cell-based, P. falciparum Indochina, OD700, 2 h (AID 1155);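 further: lysis reports solute entry through the parasite surface anion channel PSAC; channel blockers reduce lysis of infected cells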; conditions: P. falciparum Indochina infected erythrocytes, osmotic lysis OD700; higher = more signal, called active from +8 up or from −8 down
[5] = osmotic lysis modulators in infected erythrocytes, primary screen, PSAC antagonist project, cell-based, P. falciparum Indochina, OD700, 3 h (AID 1156); conditions: higher = more signal, called active from +8 up or from −8 down
[6] = PSAC antagonists in infected red cells, primary screen, cell-based, P. falciparum Indochina, OD700, 18 h (AID 1157); conditions: P. falciparum Indochina infected erythrocytes, osmotic lysis OD700, 18 h; higher = more signal, called active from +8 up or from −8 down
[7] = modulators of S6 phosphorylation in cells, primary screen, cell-based, A549, cytoblot, luminescence, serum-stimulated (AID 1158); conditions: A549 phospho-S6 cytoblot, 5 h, higher = more signal;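 further: serum-stimulated A549 lung adenocarcinoma cells; signal is phosphorylated S6 detected by cytoblot immunostaining with HRP secondary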
[8] = molecular target: NADPH oxidase 2 (Homo sapiens) (UniProt P04839); experiment: NOX2-dependent H2O2 signal modulators, primary screen, NOX inhibitor project, cell-based, HEK293-NOX2, PMA-stimulated, Amplex Red fluorescence (AID 1159); conditions: 45 min, higher = more signal, called active from +8 up or from −8 down; further: test concentration not given here
NADPH oxidase 2 (Homo sapiens), sequence (P04839 whole entry, looked up): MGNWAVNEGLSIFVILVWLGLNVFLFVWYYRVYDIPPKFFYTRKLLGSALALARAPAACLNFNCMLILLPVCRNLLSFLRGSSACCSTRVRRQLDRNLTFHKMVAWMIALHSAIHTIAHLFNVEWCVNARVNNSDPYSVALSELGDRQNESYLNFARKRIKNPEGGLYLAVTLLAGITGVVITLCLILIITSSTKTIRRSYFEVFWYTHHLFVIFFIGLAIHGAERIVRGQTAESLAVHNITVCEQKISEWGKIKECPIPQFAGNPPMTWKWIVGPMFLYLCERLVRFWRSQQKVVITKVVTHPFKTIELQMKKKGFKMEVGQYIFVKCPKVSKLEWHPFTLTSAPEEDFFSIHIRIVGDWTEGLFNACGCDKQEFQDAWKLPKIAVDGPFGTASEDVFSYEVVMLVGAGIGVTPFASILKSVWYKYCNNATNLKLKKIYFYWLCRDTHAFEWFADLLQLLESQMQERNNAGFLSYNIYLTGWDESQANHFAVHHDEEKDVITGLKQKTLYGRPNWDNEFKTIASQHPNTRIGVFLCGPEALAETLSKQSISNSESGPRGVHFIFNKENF

[9] = molecular target: NADPH oxidase 4 (Homo sapiens) (UniProt Q9NPH5); experiment: NOX4-dependent H2O2 signal modulators, primary screen, NOX inhibitor project, cell-based, HEK293-NOX4, tetracycline-induced, Amplex Red fluorescence (AID 1160); conditions: 45 min, higher = more signal, called active from +8 up or from −8 down
NADPH oxidase 4 (Homo sapiens), sequence (Q9NPH5 whole entry, looked up): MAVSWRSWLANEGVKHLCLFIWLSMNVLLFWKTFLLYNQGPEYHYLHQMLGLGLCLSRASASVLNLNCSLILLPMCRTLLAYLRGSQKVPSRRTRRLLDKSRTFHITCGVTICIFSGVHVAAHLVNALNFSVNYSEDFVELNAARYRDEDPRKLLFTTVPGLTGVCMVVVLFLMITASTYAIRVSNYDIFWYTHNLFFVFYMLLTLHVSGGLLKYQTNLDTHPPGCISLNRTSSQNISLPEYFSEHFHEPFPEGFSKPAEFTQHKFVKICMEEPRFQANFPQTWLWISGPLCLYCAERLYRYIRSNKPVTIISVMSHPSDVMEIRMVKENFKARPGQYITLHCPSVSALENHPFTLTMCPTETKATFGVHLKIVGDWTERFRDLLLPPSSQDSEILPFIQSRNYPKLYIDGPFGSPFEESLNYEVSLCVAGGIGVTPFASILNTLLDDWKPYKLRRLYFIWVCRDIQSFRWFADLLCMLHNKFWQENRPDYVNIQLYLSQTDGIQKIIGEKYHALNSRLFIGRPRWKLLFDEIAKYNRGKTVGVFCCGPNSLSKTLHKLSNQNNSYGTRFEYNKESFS

[10] = molecular target: NADPH oxidase 5 (Homo sapiens) (UniProt Q96PH1); experiment: NOX5-dependent H2O2 signal modulators, primary screen, NOX inhibitor project, cell-based, HEK293-NOX5, Amplex Red fluorescence (AID 1161); conditions: HEK293-NOX5, ionomycin, 45 min, higher = more signal
NADPH oxidase 5 (Homo sapiens), sequence (Q96PH1 whole entry, looked up): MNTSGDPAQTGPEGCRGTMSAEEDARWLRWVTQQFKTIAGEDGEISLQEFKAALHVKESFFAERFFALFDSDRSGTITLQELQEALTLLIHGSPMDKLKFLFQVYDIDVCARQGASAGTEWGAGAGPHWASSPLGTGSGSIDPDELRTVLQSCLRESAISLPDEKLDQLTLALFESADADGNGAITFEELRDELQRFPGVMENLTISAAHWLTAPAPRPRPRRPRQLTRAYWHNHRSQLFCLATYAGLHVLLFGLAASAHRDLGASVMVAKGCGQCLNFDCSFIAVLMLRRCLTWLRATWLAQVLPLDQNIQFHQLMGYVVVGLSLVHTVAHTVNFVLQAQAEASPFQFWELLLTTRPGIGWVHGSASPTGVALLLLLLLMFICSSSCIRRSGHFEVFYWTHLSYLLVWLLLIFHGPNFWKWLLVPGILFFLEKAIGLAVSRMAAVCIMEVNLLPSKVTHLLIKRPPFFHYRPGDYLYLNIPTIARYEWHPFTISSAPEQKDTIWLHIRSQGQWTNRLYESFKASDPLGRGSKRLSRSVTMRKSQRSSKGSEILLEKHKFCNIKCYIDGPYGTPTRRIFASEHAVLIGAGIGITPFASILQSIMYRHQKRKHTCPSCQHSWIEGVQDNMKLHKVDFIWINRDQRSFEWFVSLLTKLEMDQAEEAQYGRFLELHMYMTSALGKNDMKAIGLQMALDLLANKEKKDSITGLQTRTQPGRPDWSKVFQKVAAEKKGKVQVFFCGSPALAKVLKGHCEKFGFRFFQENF

[11] = A549 cell viability effects, profiling panel, calcein-AM fluorescence, 48 h, basal (AID 1162); conditions: higher = more signal; further: test concentration not given here
[12] = adipocyte viability effects, profiling panel, cell-based, 3T3-L1 adipocytes, calcein-AM fluorescence, 48 h, basal (AID 1163); conditions: 3T3-L1 adipocytes viability, higher = more signal; further: test concentration not given here
[13] = HepG2 cell viability effects, profiling panel, calcein-AM fluorescence, 48 h, basal (AID 1164); conditions: higher = more signal; further: test concentration not given here
[14] = MM1S cell viability effects, profiling panel, calcein-AM fluorescence, 48 h, basal (AID 1165); conditions: higher = more signal;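 further: viability of MM1S multiple myeloma cells under basal unstimulated conditions; test concentration not given here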
[15] = basal RPMI8226 viability, no added stimulus, profiling panel, cell-based, calcein-AM fluorescence, 48 h, PK04 Diversity Set (AID 1166); conditions: RPMI8226 myeloma viability, higher = more signal;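 further: cells grown under basal conditions without added stimulus; test concentration not given here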
[16] = basal HepG2 mitochondrial membrane potential changes, profiling panel, cell-based, JC-1 fluorescence, 24 h, 100 nL compound (AID 1167); conditions: higher = more signal; further: test concentration not given here
[17] = basal 3T3-L1 adipocyte mitochondrial potential changes, profiling panel, cell-based, JC-1 fluorescence, 3T3-L1 adipocytes, 24 h, 100 nL compound (AID 1168); conditions: JC-1 mitochondrial fluorescence, higher = more signal, called active from +8 up or from −8 down; further: test concentration not given here
[18] = basal RPMI8226 mitochondrial membrane potential changes, profiling panel, cell-based, JC-1 fluorescence, 24 h, 100 nL compound (AID 1169); conditions: RPMI8226 myeloma, JC-1 mitochondrial potential fluorescence, higher = more signal; further: test concentration not given here
[19] = basal MM1S mitochondrial membrane potential changes, profiling panel, cell-based, JC-1 fluorescence, 24 h, 100 nL compound (AID 1170); conditions: higher = more signal; further: test concentration not given here
[20] = A549 lung cancer cell viability effects, profiling panel, resazurin fluorescence, 24 h, PK04 Diversity Set (AID 1171); conditions: higher = more signal, called active from +8 up or from −8 down; further: test concentration not given here

Row | Structure (SMILES) | z-score [1] | composite z-score [2] | z-score [3] | z-score [4] | z-score [5] | z-score [6] | z-score [7] | z-score [8] | z-score [9] | z-score [10] | z-score [11] | z-score [12] | z-score [13] | z-score [14] | z-score [15] | z-score [16] | z-score [17] | z-score [18] | z-score [19] | z-score [20]
1 | C[C@]1(C(=O)NCc2ccccc2)c2ccccc2C(=O)N(Cc2cc(F)cc(C(F)(F)F)c2)[C@H]1c1ccc(CO)cc1 | 0.537 (inactive) | -0.101 | 5.2 (inactive) | 1.01 (inactive) | 1.12 (inactive) | 0.38 (inactive) | -0.239 | -1.29 (inactive) | 0.26 (inactive) | -0.151 | 0.179 | -0.628 | 1.11 | 0.304 | 0.411 | 2.16 | 0.41 (inactive) | 0.714 | -0.765 | -0.375 (inactive)
2 | COc1ccc(C#Cc2ccc3c(c2)[C@]2(C(=O)N3)[C@H](c3ccc(O)cc3)N3[C@H](c4ccccc4)[C@H](c4ccccc4)OC(=O)[C@H]3[C@@H]2C(=O)NC[C@H](O)c2ccccc2)cc1 | 0.735 (inactive) | -0.021 | 1.1 (inactive) | 1.09 (inactive) | 0.541 (inactive) | 0.859 (inactive) | -0.193 | 1.91 (inactive) | -0.0599 (inactive) | 0.22 | -1.1 | 0.72 | -0.513 | -3 | -4.58 | -1.8 | 1.94 (inactive) | -1.12 | -1.3 | -0.475 (inactive)
3 | C=C[C@H](COC(C)=O)N(Cc1ccc(OC(C)=O)c(OC)c1)S(=O)(=O)c1ccc(Br)cc1 | 1.49 (inactive) | 0.19 | 3.23 (inactive) | -1.11 (inactive) | -0.827 (inactive) | -1.15 (inactive) | 2 | -4.68 (inactive) | -0.87 (inactive) | -1.95 | 1.18 | 0.139 | 0.285 | 0.594 | 0.394 | 0.43 | 1.19 (inactive) | 0.825 | -0.886 | 0.353 (inactive)
4 | O=C1C2C=CC(C(O)c3cccs3)N(Nc3ccccc3F)C2C(=O)N1c1ccccc1 (stereo not given) | 0.386 (inactive) | 0.248 | 1.35 (inactive) | -0.506 (inactive) | -1.27 (inactive) | -1.23 (inactive) | 0.224 | -0.932 (inactive) | -3.7 (inactive) | -1.78 | -0.543 | 0.289 | -0.901 | 0.46 | 0.167 | -0.686 | 0.321 (inactive) | 0.635 | -0.947 | 0.433 (inactive)
5 | CC(C)N1C(=O)c2ccccc2[C@@H](C(=O)NCCCN(C)C)[C@@H]1c1ccc(CO)cc1 | -0.534 (inactive) | 1.17 | 2.45 (inactive) | -0.0098 (inactive) | 2.5 (inactive) | 0.181 (inactive) | -0.0692 | 1.08 (inactive) | -0.858 (inactive) | -1.54 | 0.177 | 1.46 | 0.0397 | 0.551 | -0.981 | 1.09 | -0.205 (inactive) | 0.75 | 0.499 | -0.565 (inactive)
6 | CC(C)N1C(=O)C[C@@](C(=O)NCc2ccccc2)(c2ccc([N+](=O)[O-])cc2)[C@H]1c1ccc(CO)cc1 | 1.05 (inactive) | -0.409 | 1.58 (inactive) | -0.273 (inactive) | 1.03 (inactive) | 0.449 (inactive) | -0.081 | -0.85 (inactive) | -0.235 (inactive) | -1.72 | -0.508 | -0.749 | -0.113 | -0.0234 | -0.0746 | 0.924 | 1.08 (inactive) | -0.744 | 0.301 | 0.0885 (inactive)
7 | CC(=O)C1=CCC(c2ccccc2)N(S(=O)(=O)c2ccc(C)cc2)C1 (stereo not given) | -1.12 (inactive) | 0.157 | 2.75 (inactive) | 1.5 (inactive) | 1.4 (inactive) | 1.07 (inactive) | -0.26 | -0.179 (inactive) | -1.4 (inactive) | 0.0221 | -0.346 | 0.0159 | -0.727 | -0.0171 | -1.08 | -0.602 | -1.35 (inactive) | 0.697 | 0.329 | 0.183 (inactive)
8 | CN(C)C(=O)[C@@]1(CCC(=O)OC(C)(C)C)N=C(c2ccc(OCCCO)cc2)O[C@H]1c1ccccc1 | -0.249 (inactive) | 0.986 | 15.9 (active) | 1 (inactive) | 1.34 (inactive) | -0.976 (inactive) | 0.837 | -2.81 (inactive) | -0.618 (inactive) | -0.698 | -0.211 | 0.687 | -0.517 | 0.301 | -1.48 | 0.26 | -0.58 (inactive) | -1 | 0.279 | 0.107 (inactive)
9 | CS(=O)(=O)CCOC(=O)C1=CC(c2ccc(CO)cc2)=CC(C2CC2)N(Cc2cc3c(cc2Br)OCO3)C=C1C(=O)OCCS(C)(=O)=O (stereo not given) | -1.9 (inactive) | 0.199 | 17.2 (active) | 3.22 (inactive) | 0.904 (inactive) | 1.29 (inactive) | 0.376 | -1.77 (inactive) | -0.749 (inactive) | -2.03 | -0.261 | -0.14 | 1.04 | -2.68 | -2.41 | 2.99 | 0.253 (inactive) | -0.787 | -1.8 | -1.14 (inactive)
